Reference: PubChem BioAssay (NCATS)
Where “and” joins values, the source holds several entries; their conditions need not be identical. Equal values may be shown once. Results filed as inconclusive are left out. Calls of active or inactive are those of the source. Unless noted, calls come from the whole dose curve; as a rule, active = well fitted curve in the direction sought with a large enough effect; inconclusive = small, poorly fitted or top-dose-only effect, or another doubt; inactive = no such curve, though single readings can be large; an effect the other way counts as inactive or inconclusive.

Key:
[1] = Cell Viability - HUV-EC-C (AID 542); note: % is set by controls: 0 for no effect and ±100 for the full control effect; nearly all actives have a fitted effect of over 35% in size
In short: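 HUV-EC-C human vascular endothelial cells, 1000/well, exposed to compound for 40 hr at 37 °C in complete medium. Intracellular ATP was read by CellTiter-Glo luminescence. AC50 came from Hill-equation fits of concentration-response data.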

[2] = Cellular Toxicity (caspase-3) HepG2 (AID 654);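 note: cells exposed to compound for 16 hours before reading; 0% = DMSO alone and 100% = caspase signal from 100 µM tamoxifen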
In short: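 HepG2 cells (1500/well) were treated 16 h at 37 °C in complete medium, then caspase 3/7 activity was read by Caspase-Glo luminescence. Data were normalized to DMSO and 100 uM tamoxifen; AC50 came from Hill-equation fits of qHTS concentration-response.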

[3] = Cellular Toxicity (caspase-3) MRC-5 (AID 659);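 note: 0% = DMSO basal and 100% = 10 µM staurosporine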
In short: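 Concentration-dependent caspase 3/7 activation is measured in human normal lung fibroblasts (MRC-5) following 16-hour treatment. AC50 values come from standard Hill-equation modeling of luminescence normalized to DMSO and 10 uM staurosporine.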

[4] = Cellular Toxicity (caspase-3) Mesangial (AID 660);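 note: cells exposed to compound for 16 h before the caspase read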
In short: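 Human renal glomerular mesangial cells, 1000/well, 5 h at 37 C before 16 h compound treatment. Caspase-Glo 3/7 luminescence after 20 min; normalized to DMSO and 100 uM tamoxifen, AC50 from Hill fit.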

[5] = Cellular Toxicity (caspase-3) Hek293 (AID 664); conditions: HEK293 caspase-3 activation, DMSO = 0%, 100 µM tamoxifen = 100%; at 92.2 µM (top of the series);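 note: cells exposed to compound for 16 h at 37 °C before readout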
In short: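 HEK293 cells in complete medium treated 16 h at 37 °C, then Caspase-Glo 3/7 luminescence read after 20 min at room temperature. Normalized to DMSO and 100 uM tamoxifen; AC50 from Hill fit of concentration-response.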

[6] = Cellular Toxicity (caspase-3) NIH 3T3 (AID 666);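 note: caspase signal read after 16 h compound exposure; 0% = DMSO basal and 100% = 100 µM tamoxifen stimulation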
In short: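 Mouse NIH 3T3 fibroblasts (1000/well) treated 16 h at 37 C; caspase-3/7 activity measured by Caspase-Glo 3/7 luminescence after 20 min. Normalized to DMSO and 100 uM tamoxifen; AC50 from Hill fits.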

[7] = Cell Viability - LYMP1-003 - Assay at 40 hr (AID 964); note: % is set by controls: 0 for no effect and ±100 for the full control effect; nearly all actives have a fitted effect of over 60% in size
In short: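 LYMP1-003 human lymphoblastoid cells, 2500/well, preincubated 5 h at 37 C, then treated with compound for 40 h at 37 C. Intracellular ATP read by CellTiter-Glo luminescence after 30 min at room temperature; AC50 from Hill-equation fits.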

[8] = Cell Viability - LYMP2-004 (AID 966);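 note: plate controls were DMSO only for no effect and tetraoctylammonium bromide control for full effect; nearly all actives have a fitted effect of over 65% in size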
In short: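 Lymphoblastoid LYMP2-004 cells, 2500 per well, were preincubated for 5 hr and then treated with compound for 24 h at 37 C in complete medium. Viability was read as cellular ATP by CellTiter-Glo luminescence, and AC50 values were taken from Hill fits to concentration-response data.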

[9] = Cell Viability - LYMP2-009 (AID 968);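 note: 0% = DMSO alone and the full-kill end = tetraoctylammonium bromide at 92 µM; nearly all actives have a fitted effect of over 55% in size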
[10] = Cell Viability - LYMP2-011 (AID 969);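 note: 0% = DMSO only and full inhibition = 92 µM tetraoctylammonium bromide; nearly all actives have a fitted effect of over 60% in size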
In short: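 2500 cells/well in complete medium, compound-treated 24 h at 37 C. Viability read as intracellular ATP by CellTiter-Glo luminescence after 30 min at room temperature. AC50 from Hill fits of qHTS concentration-response data.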

[11] = Cell Viability - LYMP2-017 (AID 972); note: % is set by controls: 0 for no effect and ±100 for the full control effect; nearly all actives have a fitted effect of over 55% in size
In short: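 LYMP2-017 human lymphoblastoid cells (2500/well) settled 5 hr at 37 C, then exposed to compound 24 hr at 37 C in complete medium. Viability taken as intracellular ATP by CellTiter-Glo luminescence after 30 min at RT; AC50 from Hill fits.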

[12] = Cell Viability - LYMP2-025 (AID 976);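 note: plate controls were DMSO only for no effect and tetraoctylammonium bromide control for full effect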
In short: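 Human lymphoblastoid LYMP2-025 cells, 2500/well, exposed 24 h at 37 C in complete medium in 1536-well qHTS. Viability as cellular ATP by CellTiter-Glo luminescence; AC50 from Hill fits of concentration-response data.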

[13] = Cell Viability - LYMP2-026 (AID 989); note: % is set by controls: 0 for no effect and ±100 for the full control effect; nearly all actives have a fitted effect of over 50% in size
In short: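 Human lymphoblastoid LYMP2-026 cells, 2500/well, exposed to compound 24 h at 37 C in complete medium. Viability as intracellular ATP by CellTiter-Glo luminescence; AC50 from Hill fits of qHTS concentration-response.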

[14] = qHTS assay for small molecule activators of the p53 signaling pathway (AID 651743; active = well fitted activation curve with a large enough effect in the signal ratio, not every such curve was filed as active; the % refers to the signal ratio; note: % of control where 0% means no effect); conditions: HCT-116 p53RE-bla, beta-lactamase FRET ratio, 16 h; activation: hits give high values
In short: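 Read-out is fluorescence intensity from the LiveBLAzer B/G FRET substrate, added for 2 hours at room temperature after HCT-116 p53RE-bla cells had been incubated with compounds for 16 hours at 37 C.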

[15] = qHTS assay for small molecule disruptors of the mitochondrial membrane potential - 1 hr assay (AID 651754; calls by dose curve; note: % is set by controls: 0 for no effect and ±100 for the full control effect; nearly all actives have a fitted effect of over 35% in size)
In short: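 HepG2 cells, attached overnight, were exposed to compound for 1 hr at 37C, then stained 30 min with a potentiometric dye. Ratio of red aggregate (590nm) to green monomer (535nm) fluorescence reports membrane potential; collapse shifts signal toward green.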

[16] = biological target: Nuclear receptor ROR-gamma (Homo sapiens) (UniProt P51449); experiment: qHTS assay for small molecule antagonists of the retinoid-related orphan receptor gamma (ROR-gamma) signaling pathway (AID 651802);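 note: luciferase reporter luminescence driven by ROR response element; % is set by controls: 0 for no effect and ±100 for the full control effect; nearly all actives have a fitted effect of over 60% in size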
Chain of Nuclear receptor ROR-gamma (Homo sapiens) (P51449 whole entry, looked up): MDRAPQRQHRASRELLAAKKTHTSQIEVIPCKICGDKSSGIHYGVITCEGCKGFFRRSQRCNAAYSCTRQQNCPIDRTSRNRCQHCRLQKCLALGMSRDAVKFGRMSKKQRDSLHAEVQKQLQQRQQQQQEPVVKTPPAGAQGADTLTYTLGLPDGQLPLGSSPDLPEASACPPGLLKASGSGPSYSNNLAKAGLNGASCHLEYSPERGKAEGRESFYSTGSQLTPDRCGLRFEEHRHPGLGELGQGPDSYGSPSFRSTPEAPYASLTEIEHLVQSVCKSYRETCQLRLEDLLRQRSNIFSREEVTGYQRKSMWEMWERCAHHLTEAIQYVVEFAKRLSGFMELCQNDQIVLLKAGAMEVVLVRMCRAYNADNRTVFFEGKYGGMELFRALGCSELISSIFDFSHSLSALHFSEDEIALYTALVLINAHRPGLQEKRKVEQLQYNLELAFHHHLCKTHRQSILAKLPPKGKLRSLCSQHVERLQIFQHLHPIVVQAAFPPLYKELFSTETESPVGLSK
In short: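 CHO cells with TET-inducible ROR-gamma and RORE-luciferase reporter, dosed then doxycycline-induced. After 16 h at 37C, One-Glo luminescence read; decreased signal indicates antagonism.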

[17] = qHTS assay for small molecule agonists of the antioxidant response element (ARE) signaling pathway measured by Nrf2-dependant transcriptional activity - cell viability counter screen (AID 720653; active = well fitted curve in the direction sought with a large enough effect in the repeat runs; an effect the other way counts as inactive or inconclusive; note: % is set by controls: 0 for no effect and ±100 for the full control effect); conditions: ARE-bla HepG2 viability, CellTiter-Glo ATP luminescence, 16 h; hits give low values
In short: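 Cytotoxicity counter screen: intracellular ATP quantified by CellTiter-Glo luminescence in the same ARE-bla HepG2 plates, after 16 h compound exposure and a 2 h beta-lactamase substrate step.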

[18] = MultiTox-Fluor Cytotoxicity Assay - LYMP1-002 - Live Cells (AID 955); note: % is set by controls: 0 for no effect and ±100 for the full control effect
In short: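 Human lymphoblastoid LYMP1-002 cells, 2500/well, treated 16 h at 37 C in complete medium. Live-cell protease activity via GF-AFC fluorescence (Ex/Em 405/510) after 60 min reagent incubation; AC50 from Hill fits.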

[19] = biological target: Vitamin D3 receptor (Homo sapiens) (UniProt P11473); experiment: qHTS assay for small molecule agonists of vitamin D receptor signaling (AID 588543; calls by dose curve;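 note: 0% = DMSO basal and 100% = reference agonist control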)
Chain of Vitamin D3 receptor (Homo sapiens) (P11473 whole entry, looked up): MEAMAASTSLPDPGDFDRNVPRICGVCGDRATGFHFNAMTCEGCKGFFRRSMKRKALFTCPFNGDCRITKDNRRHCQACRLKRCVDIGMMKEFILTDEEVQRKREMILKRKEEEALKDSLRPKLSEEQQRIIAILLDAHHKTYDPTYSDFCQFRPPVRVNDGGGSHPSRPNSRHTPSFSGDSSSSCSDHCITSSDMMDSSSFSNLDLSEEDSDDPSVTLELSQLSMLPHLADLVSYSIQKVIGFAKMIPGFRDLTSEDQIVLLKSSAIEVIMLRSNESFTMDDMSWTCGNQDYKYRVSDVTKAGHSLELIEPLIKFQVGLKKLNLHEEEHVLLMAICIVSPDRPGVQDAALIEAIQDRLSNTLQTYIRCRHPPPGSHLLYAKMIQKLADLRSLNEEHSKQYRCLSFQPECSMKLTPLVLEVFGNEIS
In short: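 VDR-UAS-bla HEK293T cells, 2000/well, 2% charcoal-stripped FBS; compound titration 16 h at 37 C; CCF4 beta-lactamase ratio read. Normalized to 50 nM 1-alpha,25-dihydroxyvitamin D3 (100%) and DMSO; Hill fit gives EC50, efficacy.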

[20] = qHTS assay for small molecule agonists of the antioxidant response element (ARE) signaling pathway measured by Nrf2-dependant transcriptional activity (AID 720636; active = well fitted curve in the direction sought with a large enough effect in the repeat runs; an effect the other way counts as inactive or inconclusive;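 note: HepG2 cells with an ARE-driven luciferase reporter; % of control where 0% means no effect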)
In short: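 Reporter gene assay, HepG2 ARE-luc: 16 hr compound, 37 C, 5% CO2; read-out luciferase luminescence.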

CCOC(=O)C1OC1(C)c1ccccc1 (centres undefined)
inactive: Potency [1] | outcome [2] | outcome [3] | outcome [4] | caspase-3 activation [5] 1.59% | Potency [6] | Potency [7] | Potency [8] | Potency [9] | Potency [10] | Potency [11] | Potency [12] | Potency [13] | activation [14] -3.07% | Potency [15] | Potency [16] | max response [17] -18.9%

Nc1cc(Cl)cc(Cl)c1
inactive: Potency [1] | outcome [3] | caspase-3 activation [5] 1.09% | outcome [18] | Potency [7] | Potency [8] | Potency [9] | Potency [10] | Potency [11] | Potency [12] | outcome [19] | activation [14] 1.82% | Potency [15] | Potency [16] | Potency [20] | max response [17] -13%

CN(C)N=O
inactive: Potency [1] | outcome [2] | outcome [4] | caspase-3 activation [5] 5.49% | Potency [6] | outcome [18] | Potency [7] | Potency [8] | Potency [9] | Potency [10] | Potency [12] | Potency [13] | outcome [19] | activation [14] -2.39% | Potency [15] | Potency [16] | Potency [20] | max response [17] -2.49%

CCN(CC)CCO
inactive: Potency [1] | outcome [2] | outcome [3] | outcome [4] | caspase-3 activation [5] 4.32% | Potency [6] | outcome [18] | Potency [7] | Potency [8] | Potency [9] | Potency [10] | Potency [11] | Potency [12] | Potency [13] | activation [14] 0.771% | Potency [15] | Potency [16] | Potency [20] | max response [17] -6.79%

CCCCCC[N+](=O)[O-]
inactive: Potency [1] | outcome [2] | outcome [3] | outcome [4] | caspase-3 activation [5] -0.935% | Potency [6] | outcome [18] | Potency [7] | Potency [8] | Potency [9] | Potency [10] | Potency [11] | Potency [12] | Potency [13] | outcome [19] | activation [14] -5.04% | Potency [15] | Potency [16] | Potency [20] | max response [17] 8%

ClCc1ccccc1
inactive: Potency [1] | outcome [2] | outcome [3] | caspase-3 activation [5] 1.06% | Potency [6] | outcome [18] | Potency [7] | Potency [8] | Potency [9] | Potency [10] | Potency [11] | Potency [12] | Potency [13] | outcome [19] | activation [14] -2.55% | Potency [16] | Potency [20] | max response [17] 16.1%

CN(C)C(=O)Nc1ccc(Cl)cc1
inactive: Potency [1] | outcome [2] | outcome [4] | caspase-3 activation [5] 2.1% | Potency [6] | outcome [18] | Potency [7] | Potency [8] | Potency [9] | Potency [10] | Potency [11] | outcome [19] | activation [14] -1.85% and -2.71% | Potency [15] | Potency [16] | max response [17] -16.9% and 1.13%
